Data from the antibiotic and cytotoxicity screens of Wong et al. (2023).
The campaign covered roughly 39,000 compounds. About 3,300 (8.5%) were called active. This is one part of a sample in which actives are shown more often than they occur.

System: HepG2
Experiment: cytotoxicity call (relative viability < 0.9)
Conditions: 10 µM

Compound	cytotoxicity call
COc1ccc(S(=O)(=O)N(C)C[C@H]2Oc3c(NC(=O)c4ccncc4)cccc3C(=O)N([C@H](C)CO)C[C@H]2C)cc1	inactive
COc1ccc2c3c([nH]c2c1)[C@H](CO)N(CC1CCCCC1)C[C@]13CCN(CC1)C(=O)Nc1cccc(c1)F	inactive
COc1cccnc1N	inactive
C[C@@H]1CN([C@H](C)CO)C(=O)c2cc(NS(=O)(=O)c3ccc(Cl)cc3)ccc2O[C@@H](C)CCCCO[C@@H]1CN(C)Cc1ccc2c(c1)OCO2	inactive
COCC(=O)NCc1n[nH]c(=O)c2ccccc12	inactive
C[C@@H]1CCCCO[C@@H](CN(C)C(=O)Nc2ccc3c(c2)OCO3)[C@@H](C)CN([C@@H](C)CO)C(=O)c2cc(NC(=O)NC3CCCCC3)ccc2O1	inactive
O=C(Nc1cc(C(=O)Nc2ccc(S(=O)(=O)O)cc2S(=O)(=O)O)cc(C(=O)Nc2ccc(S(=O)(=O)O)cc2S(=O)(=O)O)c1)Nc1cc(C(=O)Nc2ccc(S(=O)(=O)O)cc2S(=O)(=O)O)cc(C(=O)Nc2ccc(S(=O)(=O)O)cc2S(=O)(=O)O)c1	inactive
Cc1cc(C(=O)Nc2cccc3c2O[C@@H](CN(C)C(=O)Nc2ccc4c(c2)OCO4)[C@H](C)CN([C@@H](C)CO)C3=O)n(C)n1	inactive
C[C@H]1CCCCO[C@H](CN(C)S(=O)(=O)c2ccccc2)[C@@H](C)CN([C@@H](C)CO)C(=O)c2cc(NC(=O)Nc3ccc(F)cc3)ccc2O1	active
Cc1ccc(S(=O)(=O)N[C@@H](Cc2ccccc2)C(=O)NCCn2cc(CN3C(=O)COC[C@H]3c3ccccc3)nn2)cc1	inactive
C[C@@H]1CN([C@@H](C)CO)C(=O)c2c(c3ccccc3n2C)-c2ccccc2CO[C@@H]1CN(C)Cc1ccccc1	inactive
Cc1ccc(S[C@]2(C(=O)NCC(C)C)CC(=O)N(Cc3cc(C(F)(F)F)cc(C(F)(F)F)c3)[C@@H]2c2ccc(CO)cc2I)cc1	inactive
COc1ccc(S(=O)(=O)N(C)C[C@@H]2OCCCC[C@H](C)Oc3ccc(NS(=O)(=O)c4cn(C)cn4)cc3C(=O)N([C@H](C)CO)C[C@@H]2C)cc1	inactive
O=c1[nH]cc(F)c(=O)[nH]1 [listing 1 of 2 here]	active
C[C@H](CO)N1C[C@H](C)[C@H](CN(C)S(=O)(=O)c2cn(C)cn2)Oc2ccc(NS(=O)(=O)c3ccc(F)cc3)cc2C1=O	inactive
O=C1/C(=C/C=C/c2ccco2)CCC/C1=C\C=C\c1ccco1	inactive
C[C@@H]1CN([C@@H](C)CO)C(=O)c2cccc(NC(=O)C3CC3)c2O[C@@H]1CN(C)S(=O)(=O)c1cccs1	inactive
O=C(CN1CCOCC1)N[C@H]1CC[C@H](CCn2cc(C3CCCC3)nn2)O[C@@H]1CO	inactive
C[C@@H]1CN([C@H](C)CO)C(=O)c2cccc(NC(=O)c3ccncc3)c2O[C@H]1CN(C)S(=O)(=O)c1cccs1	inactive
C[C@@H]1CN([C@@H](C)CO)C(=O)c2cc(NC(=O)c3ccncc3)ccc2O[C@@H](C)CCCCO[C@H]1CN(C)C(=O)C1CCCCC1	inactive
C[C@@H]1CN([C@@H](C)CO)C(=O)Cc2cc(NC(=O)C3CC3)ccc2O[C@H]1CN(C)S(=O)(=O)c1cccs1	inactive
CC1CCN(S(=O)(=O)c2c[nH]cn2)CC1	inactive
C[C@@H]1CCCCO[C@@H](CN(C)C(=O)Nc2cccc3ccccc23)[C@@H](C)CN([C@H](C)CO)C(=O)c2cc(NS(=O)(=O)c3cccs3)ccc2O1	inactive
Cc1ccc(S(=O)(=O)N(C)C[C@@H]2Oc3c(NC(=O)c4cc(C)nn4C)cccc3C(=O)N([C@@H](C)CO)C[C@@H]2C)cc1	inactive
COc1ccc(S(=O)(=O)N[C@@H]2C=C[C@H](CC(=O)N3CCN(c4ccccc4)CC3)O[C@@H]2CO)cc1	inactive

Compound	cytotoxicity call
C[C@H]1CCCCO[C@@H](CN(C)Cc2ccc(C(F)(F)F)cc2)[C@@H](C)CN([C@@H](C)CO)C(=O)c2cc(NS(=O)(=O)c3ccc(F)cc3)ccc2O1	inactive
C[C@H]1CN([C@@H](C)CO)C(=O)CCCn2nncc2CO[C@H]1CN(C)C(=O)Nc1ccc(C(F)(F)F)cc1	inactive
C[C@H](CO)N1C[C@H](C)[C@@H](CN(C)Cc2ccc(Cl)c(Cl)c2)Oc2ccc(NC(=O)C3CCCCC3)cc2C1=O	inactive
CO[C@@H]1CN(C)C(=O)c2cc(NC(=O)NC3CCCCC3)ccc2OC[C@H](C)N(CCc2ccccc2)C[C@H]1C	active
C[C@H]1CCCCO[C@@H](CN(C)Cc2ccc3c(c2)OCO3)[C@@H](C)CN([C@@H](C)CO)C(=O)c2cc(NC(=O)Nc3ccc(F)cc3)ccc2O1	inactive
C[C@@H]1CN([C@H](C)CO)C(=O)c2ccccc2-c2ccccc2CO[C@@H]1CN(C)C(=O)Nc1ccc(-c2ccccc2)cc1	inactive
O=C1c2ccc3c4c(ccc(c24)C(=O)N1CCCCO)C(=O)N(CCCCO)C3=O	active
C[C@@H]1CN([C@@H](C)CO)C(=O)c2cccc(NS(=O)(=O)c3ccc(Cl)cc3)c2O[C@@H]1CN(C)Cc1ccc(C(F)(F)F)cc1	active
CC(C)CC#Cc1ccc2c(c1)O[C@H](CN(C)S(=O)(=O)c1ccc(F)cc1)[C@@H](C)CN([C@@H](C)CO)S2(=O)=O	inactive
COc1c2ccoc2cc2oc(C)cc(=O)c12	inactive
COCC(=O)Nc1ccc2c(c1)C(=O)N(C)[C@H]1CC[C@@H](CC(=O)NCc3ccc(OC)cc3)O[C@@H]1CO2	inactive
O=C(C[C@H]1C=C[C@@H](NC(=O)CN2CCOCC2)[C@@H](CO)O1)NCCc1ccccc1	inactive
C[C@H]1CN([C@@H](C)CO)C(=O)Cc2cc(NC(=O)Cc3cn(C)c4ccccc34)ccc2O[C@H]1CN(C)Cc1ccc(-c2ccccc2)cc1	inactive
C[C@@H]1CN([C@H](C)CO)C(=O)c2c(c3ccccc3n2C)-c2ccccc2CO[C@@H]1CN(C)S(=O)(=O)c1cn(C)cn1	inactive
COc1ccc([Si](C)(C)[C@H]2[C@H](CCn3cc([C@H](O)c4ccccc4)nn3)O[C@@]3(C(=O)N(c4ccccc4)c4ccccc43)[C@@H]2C)cc1	inactive
O=C(C[C@H]1CC[C@@H]2[C@H](COC[C@H](O)CN2S(=O)(=O)c2ccccc2Cl)O1)NCc1ccccc1Cl	inactive
C=CCOC(=O)N(C)C[C@@H]1OCCCC[C@H](C)Oc2ccc(NC(=O)Nc3ccccc3)cc2C(=O)N([C@@H](C)CO)C[C@H]1C	inactive
C[C@@H]1CCCCO[C@H](CN(C)C(=O)Nc2ccc(C(F)(F)F)cc2)[C@@H](C)CN([C@@H](C)CO)C(=O)c2cc(NS(=O)(=O)c3cccs3)ccc2O1	active
Cc1noc(C)c1NC(=O)N(C)C[C@H]1Oc2ncc(C#CCN(C)C)cc2C(=O)N([C@@H](C)CO)C[C@H]1C	inactive
Cc1ccc(S(=O)(=O)Nc2cccc3c2O[C@@H](CN(C)C(=O)Nc2cccc4ccccc24)[C@@H](C)CN([C@H](C)CO)C3=O)cc1	inactive
C[C@H]1CCCCO[C@H](CN(C)S(=O)(=O)c2cn(C)cn2)[C@@H](C)CN([C@@H](C)CO)C(=O)c2cc(NS(C)(=O)=O)ccc2O1	inactive
COc1ccc(C(=O)O)cc1	inactive
NCCSC12CC3CC(CC(C3)C1)C2	inactive
O=C(COP(=O)(O)O)[C@H](O)[C@@H](O)COP(=O)(O)O	inactive
CC(C)(C)OC(=O)CC[C@]1(C(=O)NCc2ccccc2)N=C(c2ccc(OCCCO)cc2)O[C@H]1c1ccccc1	active

Compound	cytotoxicity call
C[C@H](CO)N1C[C@H](C)[C@H](CN(C)Cc2ccc(Cl)c(Cl)c2)Oc2ccc(NC(=O)Cc3cn(C)c4ccccc34)cc2CC1=O	active
Cc1ccc(S(=O)(=O)N(C)C[C@@H]2Oc3ncc(C#CCC(C)C)cc3C(=O)N([C@@H](C)CO)C[C@H]2C)cc1	active
C[C@@H]1CN([C@@H](C)CO)C(=O)c2cc(NS(=O)(=O)c3ccc(F)cc3)ccc2O[C@@H]1CN(C)Cc1ccc(Oc2ccccc2)cc1	active
C[C@@H]1CCCCO[C@H](CN(C)CC2CCCCC2)[C@H](C)CN([C@H](C)CO)C(=O)c2cc(NS(=O)(=O)c3ccc(Cl)cc3)ccc2O1	inactive
C[C@H]1CN([C@@H](C)CO)C(=O)c2cccc(NC(=O)CCCCCC(=O)Nc3ccccc3N)c2O[C@@H]1CN(C)Cc1ccc(-c2ccccc2)cc1	inactive
O=c1[nH]cc(F)c(=O)[nH]1 [listing 2 of 2 here]	active
O=C(C[C@H]1CC[C@H]2NC[C@@H](O)COC[C@@H]2O1)NCCN1CCCC1	inactive
C[C@@H]1CN([C@H](C)CO)C(=O)c2cccc(NS(=O)(=O)c3cn(C)cn3)c2O[C@H]1CN(C)Cc1ccc(C(=O)O)cc1	inactive
COc1ccc(S(=O)(=O)N(C)C[C@H]2Oc3ncc(C#CC4(O)CCCC4)cc3C(=O)N([C@@H](C)CO)C[C@H]2C)cc1	inactive
CN(C)Cc1nc(=O)c2ccccc2[nH]1	inactive
C[C@@H]1CCCCO[C@H](CN(C)C(=O)Nc2ccc(F)cc2)[C@@H](C)CN([C@@H](C)CO)C(=O)c2cc(NC(=O)NC3CCCCC3)ccc2O1	inactive
Cc1noc(C)c1S(=O)(=O)Nc1ccc2c(c1)C(=O)N([C@@H](C)CO)C[C@@H](C)[C@@H](CN(C)Cc1ccc(C(=O)Nc3ccccc3N)cc1)OCCCC[C@H](C)O2	inactive
Cc1ccc(S(=O)(=O)Nc2ccc3c(c2)C(=O)N([C@H](C)CO)C[C@H](C)[C@@H](CN(C)Cc2ccc(Oc4ccccc4)cc2)O3)cc1	inactive
CNC(=NC#N)NCCSCc1nc[nH]c1C	inactive
COC(=O)C[C@H]1CC[C@@H]2[C@H](COC[C@@H](O)CN2S(=O)(=O)c2ccccc2C)O1	inactive
C[C@H](CO)N1C[C@H](C)[C@@H](CN(C)C(=O)C2CCOCC2)Oc2ncc(C#Cc3cccc(F)c3)cc2C1=O	inactive
C[C@@H]1CCCCO[C@H](CN(C)C(=O)Nc2ccccc2)[C@@H](C)CN([C@H](C)CO)C(=O)c2cc(NC(=O)CCC(F)(F)F)ccc2O1	inactive
C[C@H](CO)N1C[C@H](C)[C@@H](CN(C)C(=O)Nc2ccc(F)cc2)OCCCC[C@H](C)Oc2ccc(NC(=O)CCC(F)(F)F)cc2C1=O	inactive
CC(C)NC(=O)Nc1ccc2c(c1)CC(=O)N([C@@H](C)CO)C[C@@H](C)[C@@H](CN(C)C(=O)Nc1ccc3c(c1)OCO3)O2	inactive
CCN(CC)CCOc1ccc(Nc2ncc3cc(-c4c(Cl)cccc4Cl)c(=O)n(C)c3n2)cc1	active
CC(C)c1c(O)ccc2c1CCC1C(C)(C=O)CCCC21C (stereo not given)	inactive
C[C@H]1CCCCO[C@@H](CN(C)CC2CCCCC2)[C@@H](C)CN([C@@H](C)CO)C(=O)c2cc(NC(=O)Nc3ccc4c(c3)OCO4)ccc2O1	active
C[C@H]1CN([C@@H](C)CO)S(=O)(=O)c2ccc(C#Cc3ccc(F)cc3)cc2O[C@@H]1CN(C)S(=O)(=O)c1ccc(F)cc1	inactive
C[C@@H]1CN([C@H](C)CO)C(=O)c2cc(NS(=O)(=O)c3cccs3)ccc2O[C@@H](C)CCCCO[C@@H]1CN(C)C(=O)NC1CCCCC1	active
